The results in this text go back to PubChem BioAssay (Tox21).

The nature of test [1]: qHTS assay to identify small molecule antagonists of the retinoid-related orphan receptor gamma (ROR-gamma) signaling pathway - cell viability counter screen (AID 1159520). Note: nearly all actives have a fitted effect of over 50% in size. Note: potency is the fitted concentration of half-maximal effect. The gist of the method:
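Tet-on ROR gamma CHO cells (1,000/well) were plated 4 hr, given compounds in DMSO for 2 hr at 37 C, then induced with 1 uM final doxycycline for 16 hr. Viability was read as ATP by CellTiter-Glo luminescence after 30 min.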
In general terms: qHTS replaces the single test concentration by a dilution series.

Test [2] concerns the target Nuclear receptor ROR-gamma (Homo sapiens) (UniProt P51449). As to the kind of experiment: qHTS assay to identify small molecule antagonists of the retinoid-related orphan receptor gamma (ROR-gamma) signaling pathway (AID 1159521; note: nearly all actives have a fitted effect of over 50% in size; note: potency is the fitted concentration of half-maximal effect). The gist of the method:
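Screening format: cell-based luciferase reporter in CHO cells with doxycycline-inducible RORγ. Compound pre-exposure lasts 2 h, doxycycline is 1 uM final, induction runs 16 h at 37 C, and ONE-Glo luminescence is read.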

A short description of test [3]: qHTS assay to identify small molecule agonists of the AP-1 signaling pathway - cell viability counter screen (AID 1159525; calls by dose curve; note: nearly all actives have a fitted effect of over 55% in size; note: potency is the fitted concentration of half-maximal effect). The gist of the method: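 Each titration point was normalised to DMSO and tetra n-octyl ammonium bromide controls. The read was Cell Titer Glo luminescence after 30 min at RT, following 5 h compound exposure of ME-180 AP-1-bla cells at 37 °C.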

Test [4] has as its target Retinoic acid receptor RXR-alpha (Homo sapiens) (UniProt P19793). Kind of test: qHTS assay to identify small molecule agonists of the RXR signaling pathway (AID 1159527; calls by dose curve; note: nearly all actives have a fitted effect of over 35% in size). In short, it runs like this:
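Fluorescence ratio readout (460 vs 530 nm) from GeneBLAzer RXR-alpha HEK 293T cells after 16 hr compound treatment; cells seeded 5 hr beforehand in low-serum, charcoal-stripped medium.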

Test [5] can be described thus: qHTS assay to identify small molecule agonists of the RXR signaling pathway - cell viability counter screen (AID 1159529). Note: nearly all actives have a fitted effect of over 50% in size. Note: potency is the fitted concentration of half-maximal effect. The gist of the method:
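Viability read-out for the RXR-alpha agonist qHTS: luminescent CellTiter-Glo signal after 30 min at RT. HEK 293T bla reporter cells, 2% charcoal-stripped FBS, 16 hr compound incubation; tetraoctyl ammonium bromide as cytotoxic control.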

Test [6] can be described thus: qHTS assay to identify small molecule antagonists of the retinoid acid receptor (RAR) signaling pathway - cell viability counter screen (AID 1159551). Note: nearly all actives have a fitted effect of over 35% in size. Note: potency is the fitted concentration of half-maximal effect. In short, it runs like this:
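Cytotoxicity counter screen: ATP content quantified by CellTiter-Glo luminescence in C3RL4 cells treated 6 hr at 37 C with compound and retinol (1 uM final). Cells plated at 1,000/well and cultured overnight before dosing.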

A short description of test [7]: qHTS assay to identify small molecule antagonists of the retinoic acid receptor (RAR) signaling pathway (AID 1159552; note: nearly all actives have a fitted effect of over 50% in size; note: potency is the fitted concentration of half-maximal effect). In short, it runs like this:
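Using a RARE-driven luciferase construct in C3RL4 cells, retinol at 1 uM final provided the agonist stimulus while compounds were co-applied. After 6 hours at 37 C, luminescence was recorded to flag inhibitors of retinol signaling.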

A short description of test [8]: qHTS assay to identify small molecule agonists of the AP-1 signaling pathway (AID 1159526; calls by dose curve).
Test [9] can be described thus: qHTS assay to identify small molecule agonists of the peroxisome proliferator-activated receptor delta (PPARd) signaling pathway - cell viability counter screen (AID 743211). Note: nearly all actives have a fitted effect of over 55% in size. In short, it runs like this:
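Following 5 h plating at 37 C and 5% CO2, PPARd UAS-bla HEK293H cells took up test compounds for 17 h. Viability was quantified by luminescence 30 min after CellTiter-Glo addition at room temperature.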

A short description of test [10]: qHTS assay to identify small molecule antagonists of the peroxisome proliferator-activated receptor delta (PPARd) signaling pathway - cell viability counter screen (AID 743213). Note: nearly all actives have a fitted effect of over 50% in size. The gist of the method: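 CellTiter-Glo was added to PPARd-bla HEK293H wells following 17 h compound treatment in the presence of 300 nM L165041. Luminescence was recorded after 30 min at room temperature.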

Test [11] concerns the target Bile acid receptor (Homo sapiens) (UniProt Q96RI1). As to the kind of experiment: qHTS assay to identify small molecule antagonists of the farnesoid-X-receptor (FXR) signaling pathway (AID 743217; active = well fitted inhibition curve with a large enough effect in the signal ratio in the repeat runs, not every such curve was filed as active; the % refers to the signal ratio). In short, it runs like this:
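Antagonist mode: chenodeoxycholic acid at 50 uM final stimulates a UAS-driven beta-lactamase reporter in HEK 293T FXR-bla cells during 16 h, 37C compound exposure. Read-out is FRET substrate fluorescence after 2 h at room temperature.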

A short description of test [12]: qHTS assay to identify small molecule agonists of the farnesoid-X-receptor (FXR) signaling pathway - cell viability counter screen (AID 743218). Note: nearly all actives have a fitted effect of over 45% in size. In short, it runs like this:
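Viability counter screen in the same wells: CellTiter-Glo luminescence, 30 min room-temperature incubation, measured after the beta-lactamase read. Cells were GeneBLAzer FXR-UAS-bla HEK 293T, compound-treated 16 h at 37C.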

For test [13], the target named is Bile acid receptor (Homo sapiens) (UniProt Q96RI1). As to the kind of experiment: qHTS assay to identify small molecule agonists of the farnesoid-X-receptor (FXR) signaling pathway (AID 743220; active = well fitted activation curve with a large enough effect in the signal ratio in the repeat runs, not every such curve was filed as active; the % refers to the signal ratio). The gist of the method:
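FXR-UAS-bla HEK 293T cells carrying a UAS-driven beta-lactamase reporter were plated for 5 h at 37C/5% CO2, then exposed to DMSO-dissolved Tox21 10K compounds for 16 h at 37C. A LiveBLAzer B/G FRET substrate was loaded for 2 h at room temperature before fluorescence reading.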

A short description of test [14]: qHTS assay to identify small molecule antagonists of the farnesoid-X-receptor (FXR) signaling pathway - cell viability counter screen (AID 743221; active = well fitted cell-killing curve with a large enough effect in the repeat runs, not every such curve was filed as active; note: nearly all actives have a fitted effect of over 50% in size). The gist of the method:
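Compound effects on cell number were measured as CellTiter-Glo luminescence in HEK 293T cells expressing FXR-UAS-bla, after 16 h at 37 C with 50 uM CDCA (final).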

Test [15] concerns the target Vitamin D3 receptor (Homo sapiens) (UniProt P11473). Kind of test: qHTS assay to identify small molecule agonists of the vitamin D receptor (VDR) signaling pathway (AID 743222; calls by dose curve). The gist of the method:
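Agonist mode, beta-lactamase reporter: fluorescence from LiveBLAzer B/G FRET substrate (2 h, room temperature) read after 16 h compound treatment at 37 C of VDR-bla cells, which were pre-incubated 4 h after seeding.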

Test [16] is described as follows: qHTS assay to identify small molecule agonists of the vitamin D receptor (VDR) signaling pathway - cell viability counter screen (AID 743224). The gist of the method: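 Counter screen run in the same wells as the VDR-bla reporter assay: CellTiter-Glo luminescence, 30 min at room temperature, after 16 h compound treatment at 37C of cells pre-plated for 4 h.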
Test [17] can be described thus: qHTS assay to identify small molecule antagonists of the vitamin D receptor (VDR) signaling pathway - cell viability counter screen (AID 743225). Note: nearly all actives have a fitted effect of over 50% in size. In short, it runs like this:
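In this counter screen, VDR-bla HEK 293T cells receive test compound plus 3 nM final calcitriol for 16 h at 37C. Room-temperature steps of 2 h with the beta-lactamase substrate, then 30 min with CellTiter-Glo, precede the luminescence read.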

Results filed as inconclusive are left out. Values without a mark were called inactive. Activity calls are given as the source filed them. Unless noted, calls come from the whole dose curve; as a rule, active = well fitted curve in the direction sought with a large enough effect in the repeat runs; inconclusive = weak or mixed curves; inactive = no such curve, though single readings can be large; an effect the other way counts as inactive or inconclusive.

Retinoic acid receptor RXR-alpha (Homo sapiens), sequence (P19793 whole entry, looked up): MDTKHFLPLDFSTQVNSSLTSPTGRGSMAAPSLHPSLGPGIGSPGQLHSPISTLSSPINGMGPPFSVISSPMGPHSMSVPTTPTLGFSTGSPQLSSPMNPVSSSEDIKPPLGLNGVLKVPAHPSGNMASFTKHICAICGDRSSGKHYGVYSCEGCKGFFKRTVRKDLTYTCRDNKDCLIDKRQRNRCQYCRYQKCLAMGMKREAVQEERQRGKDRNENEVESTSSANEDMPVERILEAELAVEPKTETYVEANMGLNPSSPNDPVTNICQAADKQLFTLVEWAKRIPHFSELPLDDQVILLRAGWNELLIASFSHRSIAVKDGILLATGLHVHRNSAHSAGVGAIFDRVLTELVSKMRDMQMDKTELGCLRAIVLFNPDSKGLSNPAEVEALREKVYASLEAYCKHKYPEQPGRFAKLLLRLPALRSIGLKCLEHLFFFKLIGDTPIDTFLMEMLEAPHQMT
Bile acid receptor (Homo sapiens), sequence (Q96RI1 whole entry, looked up): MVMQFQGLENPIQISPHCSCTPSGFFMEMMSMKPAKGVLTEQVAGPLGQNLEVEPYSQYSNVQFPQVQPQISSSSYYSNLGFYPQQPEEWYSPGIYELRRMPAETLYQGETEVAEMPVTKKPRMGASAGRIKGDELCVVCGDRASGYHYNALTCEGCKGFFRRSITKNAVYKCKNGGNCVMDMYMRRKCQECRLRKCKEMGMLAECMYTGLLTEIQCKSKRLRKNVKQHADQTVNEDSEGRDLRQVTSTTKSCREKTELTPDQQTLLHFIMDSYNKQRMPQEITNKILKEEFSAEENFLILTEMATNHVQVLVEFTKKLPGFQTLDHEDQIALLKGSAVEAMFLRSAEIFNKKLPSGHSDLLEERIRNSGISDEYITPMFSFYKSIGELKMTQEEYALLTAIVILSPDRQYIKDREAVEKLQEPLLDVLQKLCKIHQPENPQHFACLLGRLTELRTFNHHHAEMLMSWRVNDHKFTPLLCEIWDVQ
Vitamin D3 receptor (Homo sapiens), sequence (P11473 whole entry, looked up): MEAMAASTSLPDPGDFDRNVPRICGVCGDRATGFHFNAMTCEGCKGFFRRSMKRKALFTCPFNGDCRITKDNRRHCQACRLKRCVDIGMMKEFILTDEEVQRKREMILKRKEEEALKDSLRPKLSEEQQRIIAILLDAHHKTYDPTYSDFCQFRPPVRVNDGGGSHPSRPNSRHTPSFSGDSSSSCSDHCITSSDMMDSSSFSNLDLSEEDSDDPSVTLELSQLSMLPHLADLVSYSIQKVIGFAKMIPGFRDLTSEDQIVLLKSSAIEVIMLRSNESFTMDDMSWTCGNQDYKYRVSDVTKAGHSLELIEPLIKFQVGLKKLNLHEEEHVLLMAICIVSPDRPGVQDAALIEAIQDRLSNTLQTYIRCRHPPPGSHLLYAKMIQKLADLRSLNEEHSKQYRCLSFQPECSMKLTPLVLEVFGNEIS

`[Cl][Eu]([Cl])[Cl]`: the Potency result in [1], in [2], in [3], in test [4], in [5] and in [6] was “inactive” each time.
For the compound `Cc1ccc(S(=O)(=O)C(I)I)cc1`, the Potency in test [1] was 17.2 µM (active); in [2], 6.11 µM (active); in test [3], 17.4 µM (active); in test [5] it was 12.3 µM (active); in [6], 43.3 µM (active); in test [7], 9.69 µM (active).
For the compound `CC(C=O)c1ccccc1` (stereo not drawn), the Potency entry in test [1], in [2], in test [3], in [8], in test [4] and in test [5] was “inactive” each time. In addition, the Potency result in test [6] and in test [7] was “inactive” in each case.
In the case of `COc1c(Br)cc(Br)c(C)c1Br`, the Potency result in test [9], in [10], in test [11], in test [12], in test [14] and in test [16] was “inactive” in each case. Besides, the Potency entry in test [17], in test [1], in test [2], in test [3], in [8] and in [4] was “inactive” each time. Also, the Potency result in test [5] and in test [6] was “inactive” in each case. Moreover, the outcome in test [13] and in [15] was inactive.
In the case of `CC(=O)Nc1ccc(N=Nc2cc(C)ccc2O)cc1`, the Potency entry in [1], in test [2], in test [3], in test [5], in test [6] and in test [7] was “inactive” throughout.
Take `COc1cc(OC)nc(NC(=O)NS(=O)(=O)Nc2ccccc2C(=O)N(C)C)n1`: the Potency entry in test [1], in test [2], in [3], in test [8], in test [4] and in [5] was “inactive” each time. The Potency result in test [6] was “inactive”.
As to `Cc1ccc(N=Nc2c(O)ccc3ccccc23)c(C)c1`, the Potency result in test [1], in test [2], in test [3], in [8], in test [5] and in test [6] was “inactive” in each case. Further, the Potency result in [7] was “inactive”.
With `Cc1ccc(C=O)cc1`, the Potency result in test [1], in test [2], in [3], in [4], in [5] and in test [6] was “inactive” throughout.
Take `O=c1[nH]cccc1O`: the Potency result in test [1], in [2], in test [3], in [8], in [4] and in [5] was “inactive” throughout. In addition, the Potency entry in test [6] and in test [7] was “inactive” each time.
With `CC(C)(C)C1=CC(=O)C(C(C)(C)C)=CC1=O`, the Potency result in test [1], in [3], in test [8] and in [6] was “inactive” each time. Also, the Potency in test [2] was 10.6 µM (active).
`NC(=O)c1ccccc1Cl`: the Potency result in [1], in [2], in test [3], in test [8], in test [4] and in test [5] was “inactive” throughout. The Potency entry in test [6] was “inactive”.
With `C=CC(C)(C)O`, the Potency entry in [1], in [3], in [8], in test [4], in test [5] and in [6] was “inactive” in each case.
Regarding `Brc1cc(Br)cc(Br)c1`, the Potency entry in [1], in [3], in test [8], in test [5] and in test [6] was “inactive” throughout.
